Measured values as given in PubChem BioAssay (Tox21).
Inconclusive results are not listed. A number with no mark means an inactive call. The source made the active and inactive calls. The call rests on the fitted dose curve; in most records, active means well fitted cell-killing curve with a large enough effect in the repeat runs; inconclusive means weak or mixed curves, or effect the other way; inactive means no such curve, though single readings can be large or run the other way.

test: qHTS assay for small molecule activators of the heat shock response signaling pathway - cell viability counter screen (AID 743209); conditions: HSE-bla HeLa viability, CellTiter-Glo luminescence, 5 h; series mostly up to 62.6 µM; activity change, negative = cytotoxicity: at the top concentration; further: nearly all actives have a fitted effect of over 50% in size
Text: U.S. Tox21 Program National Center for Advancing Translational Sciences [NCATS] NIH Chemical Genomics Center [NCGC] U.S. Environmental Protection Agency [EPA] National Institutes of Environmental Health Sciences [NIEHS] National Toxicology Program [NTP] U.S. Food and Drug Administration [FDA] Tox21 Assay Overview: Various chemicals, environmental and physiological stress conditions may lead to the activation of heat shock response/ unfolded protein response (HSR/UPR). There are three heat shock transcription factors (HSFs) (HSF-1, -2, and -4) mediating transcriptional regulation of the human HSR. To identify the compounds that activate HSR signaling, HSE-bla HeLa cell line (Invitrogen, Carlsbad, CA, USA) containing a beta-lactamase reporter gene under the control of the heat shock response elements was used to screen Tox21 10K compound library. The cytotoxicity of the Tox21 compound library against the HSE-bla HeLa cell line was tested in parallel by measuring the cell viability using CellTiter-Glo assay (Promega, Madison, WI) in the same wells.
Tox21 Assay Protocol Summary: The CellSensor HSE-bla HeLa cells (Invitrogen, Carlsbad, CA, USA) were dispensed at 1500 cells/6uL/well into 1536-well black wall/clear bottom plates using a Multidrop combi (Thermo Fisher Scientific, Waltham, MA) dispenser. After the assay plates were incubated at 37 C and 5% CO2 overnight, 23 nL of compounds dissolved in DMSO, positive controls or DMSO only was transferred to the assay plate by a Pintool station (Kalypsys, San Diego, CA). The plates were incubated at 37 C for 5 h. After 1 uL of LiveBLAzerTM B/G FRET substrate was added using a Flying Reagent Dispenser (FRD, Beckman Coulter, Indianapolis, IN, USA), the plates were incubated at room temperature for 2.5 h, and fluorescence intensity was measured by an Envision plate reader (PerkinElmer, Shelton, CT). For cell viability readout that measures cytotoxicity, 3 ul/well of CellTiter-Glo reagent was added into the assay plates using a FRD. After 30 min incubation at room temperature, the luminescence intensity in the plates was measured using a ViewLux (PerkinElmer) plate reader.
On the % scale 0 is the no-effect control and ±100 the full control effect.

| Compound | outcome | activity change, negative = cytotoxicity |
| --- | --- | --- |
| O=S(=O)(c1ccc(Cl)cc1)c1cc(Cl)c(Cl)cc1Cl | inactive |  |
| NCCc1ccc(O)cc1 | inactive |  |
| Cc1cc(-c2cc(C)c(N)c(C)c2)cc(C)c1N | inactive |  |
| Nc1ccc(Br)cc1 | inactive |  |
| CC(C)C#N | inactive |  |
| CN=C=S | inactive |  |
| CN(N=O)c1ccccc1 | inactive |  |
| BrCCBr | inactive |  |
| O=[N+]([O-])c1ccc([As](=O)(O)O)cc1 | inactive |  |
| CCNc1nc(NC(C)C)nc(SC)n1 | inactive |  |
| CC(C)(Cl)Cl | inactive |  |
| CCOC(=O)c1ccccc1C(=O)OCC | inactive |  |
| CC(NC(C)(C)C)C(=O)c1cccc(Cl)c1 (stereo not given) | inactive |  |
| CC1C=[C-]C=C1.[C-]#[O+].[C-]#[O+].[C-]#[O+].[Mn] | inactive |  |
| CCOP(=S)(OCC)SCCSCC | inactive |  |
| O=S(=O)(c1ccc(O)cc1)c1ccc(O)cc1 | inactive |  |
| CC(C#N)CCC#N (stereo not given) | inactive |  |
| C=CCO | inactive |  |
| CCC[N+](=O)[O-] | inactive |  |
| COP(N)(=O)SC (stereo not given) | inactive |  |

| Compound | outcome | activity change, negative = cytotoxicity |
| --- | --- | --- |
| CCCCCCCCCCCC#N | inactive |  |
| CCNc1nc(NC(C)(C)C)nc(SC)n1 | inactive |  |
| CCCCN(CC)C(=O)SCCC | inactive |  |
| CC(Br)C(=O)O (stereo not given) | inactive |  |
| Nc1ccc(Cc2ccc(N)cc2)cc1 | inactive |  |
| COCCl | inactive |  |
| Nc1ccccc1C(=O)O | inactive |  |
| CNC(=O)Oc1ccccc1OC(C)C | inactive |  |
| C#CCN(C)[C@H](C)Cc1ccccc1 | inactive |  |
| Cc1cccc([N+](=O)[O-])c1 | inactive |  |
| CCCN(CCC)c1c([N+](=O)[O-])cc(C(F)(F)F)cc1[N+](=O)[O-] | inactive |  |
| CCCCCCCCCl | inactive |  |
| [O-][Cl+2]([O-])O | inactive |  |
| O=c1n(Cl)c(=O)n(Cl)c(=O)n1Cl |  | 2.24% |
| CC(C)N1C(=O)c2ccccc2NS1(=O)=O | inactive |  |
| CC1OC(C)OC(C)O1 (stereo not given) | inactive |  |
| CCCCCOC(=O)c1ccccc1C(=O)OCCCCC | inactive |  |
| CCN(CC)CCO | inactive |  |
| Cc1ccc([N+](=O)[O-])cc1C | inactive |  |
| COC(=O)c1ccccc1N | inactive |  |
